Measured values reported in the supplement of paper PMC4466140.

What was measured:
Assay in all cases: SPOT peptide array binding signal intensity (averaged, normalized) (arbitrary units (background-subtracted, floor 0; scale differs between SH3 domains)); higher = stronger binding of the SH3 domain to the peptide
AgAbp1 = molecular target: AgAbp1
In short: (§1)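 Cellulose membranes carried synthetic 15-mer peptides with cysteines swapped for serines. These were incubated overnight at 4°C with 10 μg/ml of GST-fused SH3 domains from four yeast species in TBS-based blocking buffer. Binding signal, detected with anti-GST antibody and quantified in Genespotter, is the normalized, background-subtracted spot intensity averaged over replicates, in arbitrary units specific to each domain.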

AgBbc1 = molecular target: AgBbc1
In short: as §1

AgBem1-D1 = molecular target: AgBem1-D1
In short: as §1

AgBzz1-D1 = molecular target: AgBzz1-D1
In short: as §1

AgBzz1-D2 = molecular target: AgBzz1-D2
In short: as §1

AgCyk3 = molecular target: AgCyk3
In short: as §1

AgFus1 = molecular target: AgFus1
In short: as §1

AgHof1 = molecular target: AgHof1
In short: as §1

AgHse1 = molecular target: AgHse1
In short: as §1

AgLsb1 = molecular target: AgLsb1
In short: as §1

AgLsb4 = molecular target: AgLsb4
In short: as §1

AgMyo5 = molecular target: AgMyo5
In short: as §1

AgNbp2 = molecular target: AgNbp2
In short: as §1

AgRvs167 = molecular target: AgRvs167
In short: as §1

AgSho1 = molecular target: AgSho1
In short: as §1

AgSla1-D1-D2 = molecular target: AgSla1-D1-D2
In short: as §1

AgSla1-D3 = molecular target: AgSla1-D3
In short: as §1

CaAbp1-D1 = molecular target: CaAbp1-D1
In short: as §1

CaAbp1-D2 = molecular target: CaAbp1-D2
In short: as §1

CaBbc1 = molecular target: CaBbc1
In short: as §1

CaBem1-D1 = molecular target: CaBem1-D1
In short: as §1

CaBzz1-D1 = molecular target: CaBzz1-D1
In short: as §1

CaBzz1-D2 = molecular target: CaBzz1-D2
In short: as §1

CaCyk3 = molecular target: CaCyk3
In short: as §1

CaFus1 = molecular target: CaFus1
In short: as §1

CaHof1 = molecular target: CaHof1
In short: as §1

CaHse1 = molecular target: CaHse1
In short: as §1

CaLsb1 = molecular target: CaLsb1
In short: as §1

CaLsb4 = molecular target: CaLsb4
In short: as §1

CaMyo5 = molecular target: CaMyo5
In short: as §1

CaNbp2 = molecular target: CaNbp2
In short: as §1

CaRvs167 = molecular target: CaRvs167
In short: as §1

CaRvs167-3 = molecular target: CaRvs167-3
In short: as §1

CaSho1 = molecular target: CaSho1
In short: as §1

CaSla1-D1-D2 = molecular target: CaSla1-D1-D2
In short: as §1

CaSla1-D3 = molecular target: CaSla1-D3
In short: as §1

ScAbp1 = molecular target: ScAbp1
In short: as §1

ScBbc1 = molecular target: ScBbc1
In short: as §1

ScBem1-D1 = molecular target: ScBem1-D1
In short: as §1

ScBzz1-D1 = molecular target: ScBzz1-D1
In short: as §1

ScBzz1-D2 = molecular target: ScBzz1-D2
In short: as §1

ScCyk3 = molecular target: ScCyk3
In short: as §1

ScFus1 = molecular target: ScFus1
In short: as §1

ScHof1 = molecular target: ScHof1
In short: as §1

ScHse1 = molecular target: ScHse1
In short: as §1

ScLsb1 = molecular target: ScLsb1
In short: as §1

ScLsb2 = molecular target: ScLsb2
In short: as §1

ScLsb3 = molecular target: ScLsb3
In short: as §1

ScLsb4 = molecular target: ScLsb4
In short: as §1

ScMyo3 = molecular target: ScMyo3
In short: as §1

ScMyo5 = molecular target: ScMyo5
In short: as §1

ScNbp2 = molecular target: ScNbp2
In short: as §1

ScPex13 = molecular target: ScPex13
In short: as §1

ScRvs167 = molecular target: ScRvs167
In short: as §1

ScSho1 = molecular target: ScSho1
In short: as §1

ScSla1-D1-D2 = molecular target: ScSla1-D1-D2
In short: as §1

ScSla1-D3 = molecular target: ScSla1-D3
In short: as §1

SpAbp1-D1 = molecular target: SpAbp1-D1
In short: as §1

SpBbc1 = molecular target: SpBbc1
In short: as §1

SpBzz1-D1 = molecular target: SpBzz1-D1
In short: as §1

SpBzz1-D2 = molecular target: SpBzz1-D2
In short: as §1

SpCyk3 = molecular target: SpCyk3
In short: as §1

SpHof1 = molecular target: SpHof1
In short: as §1

SpHof1-2 = molecular target: SpHof1-2
In short: as §1

SpHof1-3 = molecular target: SpHof1-3
In short: as §1

SpHse1 = molecular target: SpHse1
In short: as §1

SpLsb1 = molecular target: SpLsb1
In short: as §1

SpLsb4 = molecular target: SpLsb4
In short: as §1

SpMyo1 = molecular target: SpMyo1
In short: as §1

SpNbp2 = molecular target: SpNbp2
In short: as §1

SpPex13 = molecular target: SpPex13
In short: as §1

SpRvs167 = molecular target: SpRvs167
In short: as §1

SpSla1-D1-D2 = molecular target: SpSla1-D1-D2
In short: as §1

SpSla1-D3 = molecular target: SpSla1-D3
In short: as §1

B1: unnamed (peptide)
chain: SRQAIPPPVPNRPGG
SPOT peptide array binding signal intensity (AgAbp1): ≤ 0
SPOT peptide array binding signal intensity (AgBbc1): 1960
SPOT peptide array binding signal intensity (AgBem1-D1): 0.5
SPOT peptide array binding signal intensity (AgBzz1-D1): 280
SPOT peptide array binding signal intensity (AgBzz1-D2): 15
SPOT peptide array binding signal intensity (AgCyk3): ≤ 0
SPOT peptide array binding signal intensity (AgFus1): ≤ 0
SPOT peptide array binding signal intensity (AgHof1): 39.2
SPOT peptide array binding signal intensity (AgHse1): 40
SPOT peptide array binding signal intensity (AgLsb1): 1770
SPOT peptide array binding signal intensity (AgLsb4): 1590
SPOT peptide array binding signal intensity (AgMyo5): 74.5
SPOT peptide array binding signal intensity (AgNbp2): 106
SPOT peptide array binding signal intensity (AgRvs167): 362
SPOT peptide array binding signal intensity (AgSho1): ≤ 0
SPOT peptide array binding signal intensity (AgSla1-D1-D2): ≤ 0
SPOT peptide array binding signal intensity (AgSla1-D3): 3.5
SPOT peptide array binding signal intensity (CaAbp1-D1): 156
SPOT peptide array binding signal intensity (CaAbp1-D2): 8.5
SPOT peptide array binding signal intensity (CaBbc1): 3020
SPOT peptide array binding signal intensity (CaBem1-D1): 30
SPOT peptide array binding signal intensity (CaBzz1-D1): 2510
SPOT peptide array binding signal intensity (CaBzz1-D2): 346
SPOT peptide array binding signal intensity (CaCyk3): 359
SPOT peptide array binding signal intensity (CaFus1): 23
SPOT peptide array binding signal intensity (CaHof1): 1
SPOT peptide array binding signal intensity (CaHse1): 101
SPOT peptide array binding signal intensity (CaLsb1): 3.75
SPOT peptide array binding signal intensity (CaLsb4): 2960
SPOT peptide array binding signal intensity (CaMyo5): 2
SPOT peptide array binding signal intensity (CaNbp2): 50.5
SPOT peptide array binding signal intensity (CaRvs167): 1340
SPOT peptide array binding signal intensity (CaRvs167-3): ≤ 0
SPOT peptide array binding signal intensity (CaSho1): 8
SPOT peptide array binding signal intensity (CaSla1-D1-D2): 201
SPOT peptide array binding signal intensity (CaSla1-D3): 0.75
SPOT peptide array binding signal intensity (ScAbp1): 16
SPOT peptide array binding signal intensity (ScBbc1): 802
SPOT peptide array binding signal intensity (ScBem1-D1): ≤ 0
SPOT peptide array binding signal intensity (ScBzz1-D1): 23
SPOT peptide array binding signal intensity (ScBzz1-D2): 6
SPOT peptide array binding signal intensity (ScCyk3): 1
SPOT peptide array binding signal intensity (ScFus1): ≤ 0
SPOT peptide array binding signal intensity (ScHof1): 10
SPOT peptide array binding signal intensity (ScHse1): ≤ 0
SPOT peptide array binding signal intensity (ScLsb1): 1620
SPOT peptide array binding signal intensity (ScLsb2): 1320
SPOT peptide array binding signal intensity (ScLsb3): 3290
SPOT peptide array binding signal intensity (ScLsb4): 2540
SPOT peptide array binding signal intensity (ScMyo3): 371
SPOT peptide array binding signal intensity (ScMyo5): 220
SPOT peptide array binding signal intensity (ScNbp2): 304
SPOT peptide array binding signal intensity (ScPex13): 1830
SPOT peptide array binding signal intensity (ScRvs167): 1980
SPOT peptide array binding signal intensity (ScSho1): 32
SPOT peptide array binding signal intensity (ScSla1-D1-D2): 695
SPOT peptide array binding signal intensity (ScSla1-D3): 9.5
SPOT peptide array binding signal intensity (SpAbp1-D1): 17
SPOT peptide array binding signal intensity (SpBbc1): 723
SPOT peptide array binding signal intensity (SpBzz1-D1): 760
SPOT peptide array binding signal intensity (SpBzz1-D2): 59.5
SPOT peptide array binding signal intensity (SpCyk3): 3
SPOT peptide array binding signal intensity (SpHof1): ≤ 0
SPOT peptide array binding signal intensity (SpHof1-2): ≤ 0
SPOT peptide array binding signal intensity (SpHof1-3): 126
SPOT peptide array binding signal intensity (SpHse1): ≤ 0
SPOT peptide array binding signal intensity (SpLsb1): 1260
SPOT peptide array binding signal intensity (SpLsb4): 4790
SPOT peptide array binding signal intensity (SpMyo1): 120
SPOT peptide array binding signal intensity (SpNbp2): ≤ 0
SPOT peptide array binding signal intensity (SpPex13): ≤ 0
SPOT peptide array binding signal intensity (SpRvs167): 2220
SPOT peptide array binding signal intensity (SpSla1-D1-D2): 5
SPOT peptide array binding signal intensity (SpSla1-D3): ≤ 0

B2: unnamed (peptide)
chain: AIPPPVPNRPGGTTN
SPOT peptide array binding signal intensity (SpBzz1-D2): 0.5
SPOT peptide array binding signal intensity (SpCyk3): 1
SPOT peptide array binding signal intensity (SpHof1): ≤ 0
SPOT peptide array binding signal intensity (SpHof1-2): ≤ 0
SPOT peptide array binding signal intensity (SpHof1-3): 16
SPOT peptide array binding signal intensity (SpHse1): 8.5
SPOT peptide array binding signal intensity (SpLsb1): 959
SPOT peptide array binding signal intensity (SpLsb4): 2930
SPOT peptide array binding signal intensity (SpMyo1): 9.5
SPOT peptide array binding signal intensity (SpNbp2): 6.5
SPOT peptide array binding signal intensity (SpPex13): ≤ 0
SPOT peptide array binding signal intensity (SpRvs167): 2560
SPOT peptide array binding signal intensity (SpSla1-D1-D2): ≤ 0
SPOT peptide array binding signal intensity (SpSla1-D3): ≤ 0

B3: unnamed (peptide)
chain: DGNEEKPLLPTRPNK
SPOT peptide array binding signal intensity (AgAbp1): ≤ 0
SPOT peptide array binding signal intensity (AgBbc1): 977
SPOT peptide array binding signal intensity (AgBem1-D1): ≤ 0
SPOT peptide array binding signal intensity (AgBzz1-D1): 9.5
SPOT peptide array binding signal intensity (AgBzz1-D2): 17.5
SPOT peptide array binding signal intensity (AgCyk3): ≤ 0
SPOT peptide array binding signal intensity (AgFus1): ≤ 0
SPOT peptide array binding signal intensity (AgHof1): 23.8
SPOT peptide array binding signal intensity (AgHse1): ≤ 0
SPOT peptide array binding signal intensity (AgLsb1): 47.2
SPOT peptide array binding signal intensity (AgLsb4): 1730
SPOT peptide array binding signal intensity (AgMyo5): 0.25
SPOT peptide array binding signal intensity (AgNbp2): ≤ 0
SPOT peptide array binding signal intensity (AgRvs167): 43.8
SPOT peptide array binding signal intensity (AgSho1): ≤ 0
SPOT peptide array binding signal intensity (AgSla1-D1-D2): ≤ 0
SPOT peptide array binding signal intensity (AgSla1-D3): ≤ 0
SPOT peptide array binding signal intensity (CaAbp1-D1): ≤ 0
SPOT peptide array binding signal intensity (CaAbp1-D2): ≤ 0
SPOT peptide array binding signal intensity (CaBbc1): 844
SPOT peptide array binding signal intensity (CaBem1-D1): ≤ 0
SPOT peptide array binding signal intensity (CaBzz1-D1): 18
SPOT peptide array binding signal intensity (CaBzz1-D2): 1.75
SPOT peptide array binding signal intensity (CaCyk3): 7
SPOT peptide array binding signal intensity (CaFus1): ≤ 0
SPOT peptide array binding signal intensity (CaHof1): 0.5
SPOT peptide array binding signal intensity (CaHse1): 6.38
SPOT peptide array binding signal intensity (CaLsb1): ≤ 0
SPOT peptide array binding signal intensity (CaLsb4): 3160
SPOT peptide array binding signal intensity (CaMyo5): ≤ 0
